From PubChem BioAssay (NCI)
This is part of a sample that, as a whole, favours compounds with a hit. Of some 83,000 tested, about 20% had one in any assay.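 Treatment: one concentration, 48 hours, 96-well format. Scoring: percent growth, with anything below 10 considered active.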 Unmarked numbers belong to inactive results. Activity calls are given as the source filed them.

Experiments:
Experiment in all cases: NCI-60 one-dose screen, 48 h (100 = growth as untreated, 0 = no growth, -100 = all killed)
Settings in all cases: 10 µM unless noted
SR leukemia = system: SR leukemia
RPMI-8226 leukemia = system: RPMI-8226 leukemia
OVCAR-8 ovarian = system: OVCAR-8 ovarian
OVCAR-4 ovarian = system: OVCAR-4 ovarian
SK-OV-3 ovarian = system: SK-OV-3 ovarian
IGROV1 ovarian = system: IGROV1 ovarian
OVCAR-3 ovarian = system: OVCAR-3 ovarian
HS 578T breast = system: HS 578T breast
NCI/ADR-RES ovarian = system: NCI/ADR-RES ovarian
T-47D breast = system: T-47D breast
BT-549 breast = system: BT-549 breast
MDA-MB-435 melanoma = system: MDA-MB-435 melanoma
SW-620 colon = system: SW-620 colon
MCF7 breast = system: MCF7 breast
HCT-116 colon = system: HCT-116 colon
HCC-2998 colon = system: HCC-2998 colon
KM12 colon = system: KM12 colon
OVCAR-5 ovarian = system: OVCAR-5 ovarian

SMILES | growth (SR leukemia) | growth (RPMI-8226 leukemia) | growth (OVCAR-8 ovarian) [%] | growth (OVCAR-4 ovarian) [%] | growth (SK-OV-3 ovarian) [%] | growth (IGROV1 ovarian) [%] | growth (OVCAR-3 ovarian) | growth (HS 578T breast) [%] | growth (NCI/ADR-RES ovarian) | growth (T-47D breast) | growth (BT-549 breast) | growth (MDA-MB-435 melanoma) | growth (SW-620 colon) [%] | growth (MCF7 breast) | growth (HCT-116 colon) | growth (HCC-2998 colon) | growth (KM12 colon) | growth (OVCAR-5 ovarian) [%]
CCN1CCN(CCOc2ccc(CNc3ccc4nc(CCC5CCCCC5)[nH]c4c3)cc2)CC1 | 31.5% | -5.5% (active) | 38.2 | 48.2 | 87.1 | 40.9 | 27.8% | 65 | 73.5% | -8.02% (active) | 65.6% | -17.8% (active) | 22.1 | 3.86% (active) | 17.9% | 4.19% (active) | 47.1% | 
CCn1c2ccccc2c2cc(C(O)c3cccc4ncccc34)ccc21 (stereo unspecified) | 15.5% | -2.06% (active) | 20.8 | 45.4 | 69.1 | 19.1 | 1.86% (active) |  | -53.2% (active) | 59% | -8.94% (active) | 0.201% (active) |  | 15.5% | 0.739% (active) | -32.5% (active) | 8.55% (active) | 48.7
Cc1nn(C)c2ncnc(Nc3ccccc3Br)c12 | 84.8% | 95.2% | 106 | 109 | 99 | 105 | 108% | 101 | 107% | 94.8% | 108% | 106% | 106 | 95.6% | 110% | 108% | 108% | 
CN(C)c1ccc(Cc2cc(-c3ccccc3)nn(C/C(=N/O)c3ccccc3)c2=O)cc1 | 46.3% | 28.2% | 57.2 | 55.1 | 94.6 | 68.5 | 56.2% | 83.1 | 44.1% | 11.8% | 61.2% | 38% | 62.1 | 29.1% | 46% | 81.2% | 31.8% | 
CCOC(=O)CC1C(CNC(=O)NC)OC(n2cnc3c(NC(=O)Nc4ccccc4)ncnc32)C1O[Si](C)(C)C(C)(C)C (stereo unspecified) | 28.2% | 11.2% | 65.4 | 61.2 | 93.6 | 51.1 | 79.6% | 43.9 | 85.6% | 27.1% | 81.6% | 53.6% | 71.2 | 18.1% | 16.7% | 61.8% | 43.4% | 
COc1cc(-c2ccc(-c3ccc(C(=N)N)s3)s2)cc(OC)c1OC | -20.7% (active) | -34.7% (active) | 13.9 | 45.1 | 85 | 71.7 | 3.44% (active) | 44.1 | 77.9% | 39.3% | 61.7% | -34.8% (active) |  | -6.02% (active) |  | 49.7% | 27.7% | 
COc1ccc(C2=NN3C(C2)c2cc(Br)ccc2OC3c2ccncc2)cc1 (stereo unspecified) | 64.2% | 77.8% | 82.6 | 78.9 | 70.6 | 48.9 | 80.1% | 89.4 | 82% | 69.1% | 76.6% | 92.4% | 90.7 | 70.7% | 76.8% |  | 73% | 
CCCCCCC/C=N/NC(=O)c1ccc(-n2cc(-c3ccccc3)nn2)cc1 | 79.4% | 94.3% |  | 93.1 | 87.8 | 74.9 | 102% |  | 86.9% | 95.4% | 82.1% | 90.8% | 95.6 | 85.9% | 97.5% | 88% | 86.8% | 89.9
Nc1nc(=O)n([C@H]2CC=C(CO)O2)cc1F | 86.1% | 101% |  | 107 | 101 | 95.2 | 104% | 83.6 | 104% | 98.6% | 114% | 97.8% | 90.5 | 95.8% | 108% | 104% | 103% | 89.3
O=c1n(C2OC(CO)C(O)C2O)ccc2nccn12 (stereo unspecified) | 88.2% | 114% |  | 117 | 117 | 113 | 107% | 101 | 113% | 118% | 121% | 102% | 94.4 | 94.1% | 112% |  | 103% | 115
COc1ccc(NC(=O)c2ccc(NC3=C(c4ccc(Cl)cc4)C(=O)NC3=O)cc2)cc1 | 57.1% | 73.8% |  | 84.1 | 69.8 | 92.8 | 89.2% | 102 | 88.3% | 62.3% | 82.1% | 95.3% | 103 | 83.5% | 88.9% | 97.6% | 80.9% | 100
C=CCNc1ccc2c3c(cccc13)C(=O)N(CC=C)C2=O | 74.8% | 95.2% | 96.3 | 110 | 103 | 88.7 | 107% |  | 92.8% | 83% | 98.4% | 109% | 108 | 34% | 86.5% | 106% | 101% | 
COc1ccc(Cn2cc(C(=O)N=Nc3c(O)[nH]c4ccc(Br)cc34)nn2)cc1 | 77.5% | 100% |  | 105 | 108 | 105 | 112% | 114 | 103% | 106% | 111% | 101% | 107 | 86.3% | 77% | 98.5% | 104% | 
Oc1cccc2c1NCCC2 | 27.2% | 14.9% |  | 17.9 | 20.4 | 18.3 | 4.94% (active) | 24.3 | 23.7% | 22.1% | 39.1% | 15.4% | 19.9 | 13.1% | 8.94% (active) | 32.8% | 20.7% | 44.7
O=C(O)/C=C\C(=O)Nc1ccc2c(c1)Cc1cc(F)ccc1-2 | 106% | 97.6% |  | 100 | 94.2 | 95.5 | 106% | 126 | 102% | 84.6% | 111% | 102% | 110 | 93.3% | 92.1% | 97.6% | 101% | 107
CCOC(=O)c1cc(C(=O)c2cc(OC)cc(OC)c2)n2ccccc12 | 16.3% | 27.6% |  | 72.4 | 35.8 | 52.7 | -5.04% (active) | 39.4 | 12.4% | 49.3% | 35.7% | -4.66% (active) | 28.2 | 22.3% | 12.2% | 54.7% | 24.2% | 95.2
O=C(OCC(O)C(=O)NC12CC3CC(CC(C3)C1)C2)c1cccc(Br)c1 (stereo unspecified) | 84.9% | 94.6% |  | 98.2 | 102 | 103 | 109% | 95.7 | 101% | 93.2% | 115% | 97% | 99.2 | 91.7% | 99% | 114% | 107% | 101
